# From article PMC5700166
# How the values were obtained:
# Experiment in all cases: protein-binding microarray (PBM); PBM: ~300 nM protein, 6 mM HEPES pH 7.8, 80 mM KCl, 0.5 mM EDTA, 0.5 mM EGTA, 6% glycerol, 35 ng/ul poly-dIdC, 1% milk, 1 h, room temperature; Ap Aiptasia and Nv Nematostella (sea anemones) / Co Capsaspora / Aq Amphimedon (sponge) / Dm Drosophila / Hu human; RHD is the Rel homology domain; high values mean tight binding
# Conditions in all cases: dsDNA, one strand shown
# GST-Ap-NF-kB RHD = molecular target: T1, GST-Ap-NF-kB RHD (Exaiptasia pallida (Aiptasia), UniProt A0A913YAJ5 2-422)
# T1 sequence: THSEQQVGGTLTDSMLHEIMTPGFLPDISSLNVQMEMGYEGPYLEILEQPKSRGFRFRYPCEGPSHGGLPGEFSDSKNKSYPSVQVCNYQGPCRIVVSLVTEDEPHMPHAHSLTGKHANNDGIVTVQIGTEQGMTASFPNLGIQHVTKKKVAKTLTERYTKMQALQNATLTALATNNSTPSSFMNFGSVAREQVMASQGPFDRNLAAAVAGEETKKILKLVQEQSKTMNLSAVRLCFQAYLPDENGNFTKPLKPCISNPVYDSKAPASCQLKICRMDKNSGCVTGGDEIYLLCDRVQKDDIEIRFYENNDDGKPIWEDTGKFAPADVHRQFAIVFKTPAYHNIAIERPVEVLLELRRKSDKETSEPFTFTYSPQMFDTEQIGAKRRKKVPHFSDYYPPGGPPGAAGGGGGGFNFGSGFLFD
# [1] = molecular target: T2, GST-Nv-NF-kB (Ser allele) (Nematostella vectensis, UniProt A7UNT2 2-411)
# T2 sequence: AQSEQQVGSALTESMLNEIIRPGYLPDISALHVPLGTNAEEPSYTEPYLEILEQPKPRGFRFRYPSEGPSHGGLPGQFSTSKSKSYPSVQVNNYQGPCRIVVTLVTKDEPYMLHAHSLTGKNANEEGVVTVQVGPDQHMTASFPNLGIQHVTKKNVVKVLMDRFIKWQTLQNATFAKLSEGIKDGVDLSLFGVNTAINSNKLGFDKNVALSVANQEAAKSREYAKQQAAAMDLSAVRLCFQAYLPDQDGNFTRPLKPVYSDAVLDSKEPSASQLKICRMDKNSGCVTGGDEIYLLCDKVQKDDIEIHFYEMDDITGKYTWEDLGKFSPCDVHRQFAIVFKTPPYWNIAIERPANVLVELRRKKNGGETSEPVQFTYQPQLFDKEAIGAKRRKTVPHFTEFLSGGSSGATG
# GST-Co-NF-kB = molecular target: T3, GST-Co-NF-kB (Capsaspora owczarzaki, UniProt F1ARL5 200-546)
# T3 sequence: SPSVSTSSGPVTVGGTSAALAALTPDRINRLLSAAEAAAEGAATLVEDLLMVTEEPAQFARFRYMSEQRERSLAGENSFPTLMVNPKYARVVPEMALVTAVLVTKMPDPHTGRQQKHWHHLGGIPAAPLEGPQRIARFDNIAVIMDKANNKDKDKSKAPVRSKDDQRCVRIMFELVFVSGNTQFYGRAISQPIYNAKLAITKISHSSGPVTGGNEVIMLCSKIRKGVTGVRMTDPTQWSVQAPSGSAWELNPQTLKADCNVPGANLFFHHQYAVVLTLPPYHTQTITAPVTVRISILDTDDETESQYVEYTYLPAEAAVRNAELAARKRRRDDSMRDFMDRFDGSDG
# GST-Dm-Relish = molecular target: T4, GST-Dm-Relish (Drosophila melanogaster, UniProt Q94527 99-473)
# T4 sequence: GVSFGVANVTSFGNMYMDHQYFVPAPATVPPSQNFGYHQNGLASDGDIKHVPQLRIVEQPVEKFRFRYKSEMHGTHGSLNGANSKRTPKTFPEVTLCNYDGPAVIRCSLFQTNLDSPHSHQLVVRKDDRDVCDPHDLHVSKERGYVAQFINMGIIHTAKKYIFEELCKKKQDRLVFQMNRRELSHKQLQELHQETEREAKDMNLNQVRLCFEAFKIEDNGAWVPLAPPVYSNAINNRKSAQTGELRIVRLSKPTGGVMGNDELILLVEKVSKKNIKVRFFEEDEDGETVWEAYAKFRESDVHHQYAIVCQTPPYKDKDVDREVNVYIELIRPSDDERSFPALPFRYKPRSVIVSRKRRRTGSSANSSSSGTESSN
# GST-Aq-NF-kB = molecular target: T5, GST-Aq-NF-kB (Amphimedon queenslandica, UniProt A9Y5G7 2-389)
# T5 sequence: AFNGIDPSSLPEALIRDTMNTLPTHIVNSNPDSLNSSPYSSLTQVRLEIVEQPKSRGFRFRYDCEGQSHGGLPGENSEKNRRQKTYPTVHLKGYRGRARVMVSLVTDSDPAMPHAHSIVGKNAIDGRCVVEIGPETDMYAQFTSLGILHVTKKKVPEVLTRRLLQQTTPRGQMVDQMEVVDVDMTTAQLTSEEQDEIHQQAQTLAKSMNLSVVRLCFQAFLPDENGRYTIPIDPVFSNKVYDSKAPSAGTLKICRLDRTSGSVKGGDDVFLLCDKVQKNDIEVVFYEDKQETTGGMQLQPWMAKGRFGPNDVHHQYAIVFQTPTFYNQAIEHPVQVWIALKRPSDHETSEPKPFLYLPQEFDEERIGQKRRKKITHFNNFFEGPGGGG
sequence,measurement,setting,value
CCGATTAACATCAGGGGGGGATATGATGTTAATCGGGTCTTGATTCGCTTGACGCTGCTG,binding signal,GST-Ap-NF-kB RHD,6.21 z-score
same,binding signal,[1],5.63 z-score
same,binding signal,GST-Co-NF-kB,5.9 z-score
same,binding signal,GST-Dm-Relish,4.91 z-score
same,binding signal,GST-Aq-NF-kB,5.29 z-score
CCGATTAACATCAGGATATCCCATGATGTTAATCGGGTCTTGATTCGCTTGACGCTGCTG,binding signal,GST-Ap-NF-kB RHD,2.32 z-score
same,binding signal,GST-Co-NF-kB,1.41 z-score
same,binding signal,GST-Dm-Relish,3 z-score
same,binding signal,GST-Aq-NF-kB,2.24 z-score
CCGATTAACATCATAGTGAGGGGTGATGTTAATCGGGTCTTGATTCGCTTGACGCTGCTG,binding signal,GST-Ap-NF-kB RHD,2.05 z-score
same,binding signal,GST-Co-NF-kB,1.74 z-score
same,binding signal,GST-Aq-NF-kB,1.09 z-score
CCGATTAACATCAAGGGGGGGAATGATGTTAATCGGGTCTTGATTCGCTTGACGCTGCTG,binding signal,GST-Ap-NF-kB RHD,6.62 z-score
same,binding signal,GST-Co-NF-kB,8.37 z-score
same,binding signal,GST-Dm-Relish,4.96 z-score
same,binding signal,GST-Aq-NF-kB,5.81 z-score
CCGATTAACATCACTTCCCCCCCTGATGTTAATCGGGTCTTGATTCGCTTGACGCTGCTG,binding signal,GST-Ap-NF-kB RHD,5.69 z-score
same,binding signal,[1],5.01 z-score
same,binding signal,GST-Co-NF-kB,8 z-score
same,binding signal,GST-Dm-Relish,4.33 z-score
same,binding signal,GST-Aq-NF-kB,4.94 z-score
CCGATTAACATCAGGGGGGGAACTGATGTTAATCGGGTCTTGATTCGCTTGACGCTGCTG,binding signal,GST-Ap-NF-kB RHD,6.55 z-score
same,binding signal,GST-Co-NF-kB,8.33 z-score
same,binding signal,GST-Dm-Relish,5.17 z-score
same,binding signal,GST-Aq-NF-kB,4.84 z-score
CCGATTAACATCAGGGGGGGAGATGATGTTAATCGGGTCTTGATTCGCTTGACGCTGCTG,binding signal,GST-Ap-NF-kB RHD,5.6 z-score
same,binding signal,GST-Co-NF-kB,8.63 z-score
same,binding signal,GST-Dm-Relish,3.66 z-score
same,binding signal,GST-Aq-NF-kB,4.59 z-score
CCGATTAACATCACCCTTGGGAATGATGTTAATCGGGTCTTGATTCGCTTGACGCTGCTG,binding signal,GST-Ap-NF-kB RHD,1.03 z-score
same,binding signal,GST-Co-NF-kB,2.46 z-score
same,binding signal,GST-Aq-NF-kB,2.01 z-score
